Experimental data as given in PubChem BioAssay (NCI).
Several values for one entry are separate records, joined by “and”; a condition that tells them apart may be missing. Identical values can stand only once. The panel holds about 79,000 compounds, 15% with a hit somewhere; the sample as a whole holds those more often. Unmarked numbers belong to inactive results. Activity calls are given as the source filed them. No stated cut-off is given here; in the data, active means growth inhibition above about 70%; inactive means the rest.

Experiment: NCI Yeast Anticancer Drug Screen. Data for the cln2 rad14 strain (AID 165);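 further: 0% = growth equal to vehicle treated cultures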
Settings: S. cerevisiae cln2 rad14 strain, active compounds read high
Procedure: Growth inhibition of yeast strains with defined genetic alterations is measured as a screen for potential anti-cancer activity. Selected strains with alterations in DNA damage repair or cell cycle control were exposed to compounds and growth inhibition was measured relative to vehicle treated controls. The strain used in this assay is cln2 rad14

[1] = at 5.0 µM (retest, dose inferred, filed as 0.5)
[2] = at 50.0 µM (retest, dose inferred, filed as 5.0)

Row | SMILES | growth inhibition [1] | growth inhibition [2] | growth inhibition (at 50.0 µM)
1 | Nc1cccc2cc(Cl)cnc12 | 52% | 41% | 49.3%
2 | COc1cccc2c1C(=O)c1c(O)c3c(c(O)c1C2=O)CC(O)(C(=O)CO)CC3OC1CC(N)C(O)C(C)O1 (stereo unspecified) | 2% and 8% and 23% | 1% and 4% and 53% | 
3 | COc1ccc2c(C)cc(N/N=C/c3sccc3C)nc2c1 | 4% | -26% | 45.8%
4 | O=S(=O)(O)CC[S][Sn]([S]CCS(=O)(=O)O)([c]1ccccc1)[c]1ccccc1 | 6% | 91% (active) | 88.5% (active)
5 | CN(C)CCNC(=O)c1cccc2nc3c(ccc4ccccc43)nc12 | 4% | 57% | 26.9%
6 | CCc1nc2ccc(N=Nc3c(O)ccc4ccccc34)cc2[nH]1 | 9% | 41% | 91.9% (active)
7 | CC(C)(C(=O)NN)c1ccccc1 | 20% | 88% (active) | 55.5%
8 | CSc1ccc2c(c1)C(N1CCN(C)CC1)Cc1ccccc1S2 (stereo unspecified) | 91% (active) | 88% (active) | 76% (active)
9 | CCCCCC(=O)C(C)(c1nc2n(c1O)/C(=N/C(=O)Nc1ccc(Cl)cc1)N=N2)c1nc2n(c1O)/C(=N/C(=O)Nc1ccc(Cl)cc1)N=N2 | -27% | 3% | -23.3%
10 | C=Cc1c(C)c(O)cc2c1-c1ccc(O)c(C)c1CC2 | 12% | 59% | 10.6%
11 | CCC(C)C(=O)OCC(=O)c1ccc(-c2ccccc2)cc1 (stereo unspecified) | -5% | -8% | 2.3%
12 | O=C(O)NCC1CCCCC1 (tested in a mixture with another compound) | -4% | 11% | 33%
13 | O=C1C=CC(=Nc2ccc3c(c2)Cc2cc(Cl)ccc2-3)O1 | 7% | 99% (active) | 98.2% (active)
14 | Cc1[nH]nc(C(F)(F)F)c1N=NN(C)C | 81% (active) | 99% (active) | 99.1% (active)
